Compounds with a hit are over-represented: about 3.1% of the library has one in this group of screens.
HIF-2a block: HIF-2a reporter inhibitors, primary screen, luminescence, 786-0 RCC cells. 786-0 RCC cells HIF-2a reporter, luciferase luminescence, overnight. inhibition, % at 18.8 µM. 360,000 tested, 0.72% active. AID 624352, 2012;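 active = inhibition of the luminescence signal of 40% or more relative to plate controls, in a single-dose primary screen at 18.75 µM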
KKLEB tox: cytotoxicity in KKLEB CF airway cells, primary screen, cytotoxicity control for CF NF-kB inhibitor project, cell-based, uHTS, fluorescence assay plates | 360,000 tested, 0.36% active | AID 602141, 2011 | activity change (cytotoxicity), % at 5 µM | KKLEB CF airway cells viability, ATPlite luminescence, overnight; stronger effect = lower value; cells stimulated with P. aeruginosa culture filtrate;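 active = corrected activity change at or below -50% at 5 µM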
Peg3 prom inh-1: Peg3 promoter-driven luciferase inhibitors, primary screen, cell-based, HeLa, luciferase luminescence; HeLa PEG-Prom luciferase reporter, overnight; inhibition, % at 20 µM; 360,000 tested, 1.7% active; AID 588405, 2011;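 active = inhibition of at least 50% at 20 µM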
PPC-1+TRAIL kill: compounds killing PPC-1 cancer cells with TRAIL present, primary screen, TRAIL potentiator project, ATPLite luminescence, uHTS. cell killing (% activity), % at 4 µM or 5 µM. 220,000 tested, 0.41% active. PPC-1 cells + TRAIL, ATPLite viability luminescence;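 active = cell killing above 50% in the first pass at 4 µM, then a duplicate retest at 5 µM averaging 50% or more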;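 also: plate controls were cells with TRAIL plus DMSO for no effect and medium-only wells lacking cells for full effect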
CF NFkB inh: inhibitors of PAF-induced NF-kB signaling, primary screen, cell-based, GFP fluorescence, uHTS; inhibition, % at 5 µM; 360,000 tested, 0.86% active; AID 588850, 2011; KKLEB NF-kB-GFP reporter, GFP fluorescence overnight;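 active = at least 50% inhibition at 5 µM, scaled per plate between neutral and stimulator controls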;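 also: PAF is a Pseudomonas aeruginosa culture filtrate used as stimulus; plate controls were PAF-stimulated DMSO wells for no effect and unstimulated DMSO wells for full effect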
C8 TRAIL sens: viability loss with TRAIL in NB7+C8 cells, primary screen, TRAIL sensitizer project, cell-based, ATPlite luminescence | inhibition (viability loss, TRAIL sensitization), % at 10 µM | 360,000 tested, 1% active | AID 624354, 2012;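 active = compounds causing at least 50% loss of cell viability in the single-dose screen, relative to plate controls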
PPC1 cytotox: cytotoxicity in PPC-1 cells, confirmation, cytotoxicity control for TRAIL apoptosis potentiator project, cell-based, ATP content luminescence; shares compounds with PPC-1+TRAIL kill; PPC-1 viability, ATPlite luminescence, overnight; 1,200 tested, 50% active; cytotoxicity, % at 5 µM;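 active = reconfirmed compounds whose average cytotoxicity reaches 50% or more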;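 also: 0% = DMSO-treated cells and 100% = wells holding medium but no cells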
Peg3 prom inh-2: Peg3 promoter reporter inhibitors, retest, confirmation, cell-based, HeLa, luciferase reporter, single concentration. shares compounds with Peg3 prom inh-1. HeLa PEG-Prom luciferase reporter, luminescence, overnight. inhibition, % at 20 µM. 1,300 tested, 84% active;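 active = at 20 µM dose, 40% or more inhibition averaged across four replicates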
Mdm2-MdmX confirm: retested Mdm2-MdmX interaction blockers, confirmation, cell-based, luminescence, single concentration, set 2. inhibition, % at 8 µM. 740 tested, 99% active. AID 504601, 2011. shares compounds with HIF-2a block. SaOS-2 split-luciferase Mdm2/MdmX complementation;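 active = mean inhibition of the luminescence signal across two replicates at or above 26 percent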
Target sequence (O15151 whole entry, looked up): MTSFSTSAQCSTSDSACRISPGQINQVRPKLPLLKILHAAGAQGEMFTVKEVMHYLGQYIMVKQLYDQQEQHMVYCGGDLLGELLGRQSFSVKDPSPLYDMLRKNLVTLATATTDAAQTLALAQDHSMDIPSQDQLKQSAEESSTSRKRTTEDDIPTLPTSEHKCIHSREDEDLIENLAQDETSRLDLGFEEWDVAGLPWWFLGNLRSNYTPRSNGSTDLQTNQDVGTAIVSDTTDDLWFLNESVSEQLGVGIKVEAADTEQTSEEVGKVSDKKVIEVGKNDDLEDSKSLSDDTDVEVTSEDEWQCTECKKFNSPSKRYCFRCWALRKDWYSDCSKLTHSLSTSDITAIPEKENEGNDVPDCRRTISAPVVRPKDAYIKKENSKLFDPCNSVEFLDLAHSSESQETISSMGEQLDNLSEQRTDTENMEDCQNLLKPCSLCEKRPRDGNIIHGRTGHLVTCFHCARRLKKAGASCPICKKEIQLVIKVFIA
Target sequence (Q00987 whole entry, looked up): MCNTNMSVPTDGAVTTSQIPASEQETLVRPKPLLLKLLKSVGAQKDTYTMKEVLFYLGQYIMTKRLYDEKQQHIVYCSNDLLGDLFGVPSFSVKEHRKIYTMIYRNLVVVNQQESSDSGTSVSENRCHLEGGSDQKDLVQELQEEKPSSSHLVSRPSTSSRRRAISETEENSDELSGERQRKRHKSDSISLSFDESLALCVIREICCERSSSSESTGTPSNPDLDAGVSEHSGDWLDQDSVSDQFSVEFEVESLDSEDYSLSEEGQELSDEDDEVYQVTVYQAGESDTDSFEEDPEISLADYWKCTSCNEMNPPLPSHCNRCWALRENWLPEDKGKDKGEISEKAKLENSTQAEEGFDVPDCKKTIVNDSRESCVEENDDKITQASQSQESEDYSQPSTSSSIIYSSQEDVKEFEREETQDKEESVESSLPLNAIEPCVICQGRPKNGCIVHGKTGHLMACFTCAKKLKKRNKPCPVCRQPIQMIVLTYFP
HIF-2a conf: HIF-2a reporter inhibitor retest, confirmation, luminescence, 786-0 RCC cells. HIF-2a luciferase reporter luminescence, overnight. 1,800 tested, 56% active. shares compounds with HIF-2a block. inhibition, % at 18.8 µM;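 active = mean inhibition across four replicates of at least 40 percent at the single tested concentration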
HIF-1a cs: HIF-1a luciferase reporter signal reduction – MiaPaCa-2 cells, single concentration, counter-screen for HIF-2a inhibitor project, confirmation. MiaPaCa-2 HIF-1a luciferase reporter, desferoxamine, overnight. shares compounds with HIF-2a block. 1,800 tested, 72% active. inhibition, % at 18.8 µM;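 active = mean inhibition of the reporter signal across four replicates at the single tested dose of 50% or more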
* hit, by the source's call; . = no result given.

SMILES	HIF-2a block	KKLEB tox	Peg3 prom inh-1	PPC-1+TRAIL kill	CF NFkB inh	C8 TRAIL sens	PPC1 cytotox	Mdm2-MdmX confirm	HIF-2a conf	HIF-1a cs	others
c1cc2c(cc1C1=NNC(=NC3CC3)SC1)OCCO2	86*	-32	93*	89*	-3	92*	88*	95*	94*	97*	Peg3 prom inh-2=91*
COc1ccc(NC(=O)CN(C)C(=O)c2cc(-c3cccs3)nn2-c2ccccc2)cc1	7	-3	28	.	2	9	.	.	.	.
COc1cc(SC)ccc1C(=O)Nc1ccc2c(c1)OCO2	-201	0	-284	42	-28	38	40	.	.	.
COc1ccc(-c2cc3nc(C)n(N)c(=O)c3s2)cc1	87*	-39	95*	89*	-17	86*	90*	95*	.	.	Peg3 prom inh-2=95*
COc1ccc(N2CCN(C(=O)C(=O)c3cccc([N+](=O)[O-])c3)CC2)cc1	-27	.	.	.	.	1	.	.	.	.
CCOc1ccc(C(=O)C2CCN(C(=O)c3ccc([N+](=O)[O-])cc3)CC2)cc1	12	-1	19	.	-1	30	.	.	.	.
Cc1ccc2nc(NC(=O)c3ccccn3)sc2c1	80*	-67*	106*	91*	-5	91*	89*	102*	89*	80*	Peg3 prom inh-2=96*
CCOc1ccc2nc(NC(=O)c3ccccn3)sc2c1	-17	-38	104*	84*	-5	82*	81*	.	.	.	Peg3 prom inh-2=90*
CC1=CC2C(C(O)CC3(C)C2CC(C)C32OCOC23COCO3)C2(C)C/C(=C\O)C(=O)C=C12 (configuration not stated)	95*	-95*	101*	.	96*	94*	.	.	53*	108*	Peg3 prom inh-2=97*
CC1CCc2nc(NC(=O)c3ccco3)sc2C1 (configuration not stated)	43*	-31	18	80*	-18	84*	77*	.	72*	88*
COc1ccc(-c2nc(-c3ccccn3)no2)cc1	88*	-80*	89*	93*	-36	96*	92*	96*	95*	98*	Peg3 prom inh-2=86*
COC(=O)C1CCN(C2CN(Cc3ccc(C)cc3)S(=O)(=O)C2)CC1 (configuration not stated)	1	-7	-6	.	-7	8	.	.	.	.
COC1(OC)N=C(N)C2(C#N)C(c3ccc(F)cc3)C12C#N (configuration not stated)	12	10	3	15	-1	-13	.	.	.	.
COCCN=C1N[C@@H](c2cccc(C(F)(F)F)c2)C(C(=O)OC)=C(C)N1Cc1ccccc1	6	0	11	.	22	5	.	.	.	.
O=c1oc(/C=C/c2ccccc2)nc2sc3c(c12)CCC3	-177	-5	-241	8	-13	8	-1	.	.	.
CCC(C(=O)Nc1c(C)cccc1C)n1c(-c2ccc(=O)[nH]c2)nc2ccccc21 (configuration not stated)	-20	.	.	.	.	0	.	.	.	.

Source: PubChem
